Growth inhibition data for 40 compounds are collected here from PubChem BioAssay (NCI).

SMILES strings stand for the structures. Compounds without any hit were thinned out: in the full panel of roughly 79,000, 15% have a hit. Calls of active or inactive are those of the source. Cut-off read from the data, not from the text of the source: active = growth inhibition above about 70%; inactive = the rest. Where a SMILES comes first, the peptide text is derived from it. [ ]: non-standard residue; d: D form. The star is where a group is joined. NMeAc5c = CNC1(C(=O)O)CCCC1; Boc = CC(C)(C)OC(=O)*; OBn = c1ccc(CO*)cc1

A short description of this assay: NCI Yeast Anticancer Drug Screen. Data for the bub3 strain (AID 167). The settings on record: S. cerevisiae bub3 mutant strain, at 50.0 µM, hits give high values. The procedure: Growth inhibition of yeast strains with defined genetic alterations is measured as a screen for potential anti-cancer activity. Selected strains with alterations in DNA damage repair or cell cycle control were exposed to compounds and growth inhibition was measured relative to vehicle treated controls. The strain used in this assay is bub3
For `CCOC(=O)c1c(NCCO)c(-c2ccccc2)c(=O)n2c1[nH]c1ccccc12`, the growth inhibition is -0.9% (inactive).

On to `O=C1/C(=C\c2ccccc2)C2C3CCC(C3)C2/C1=C\c1ccccc1` (stereo not given), for which the growth inhibition is 11.1% (inactive).

`Cc1ccc(C)c2c(Cl)c3c(C)ccc(C)c3nc12`: the growth inhibition is -9.8% (inactive).

`c1ccc(CN[C@]23C4C5CC6C7C5C2C7[C@@](NCc2ccccc2)(C64)N3Cc2ccccc2)cc1` (stereo not given in full): the growth inhibition was -0.85% (inactive).

With `c1cc(Cc2ccsc2)cs1`, the growth inhibition is -11.7% (inactive).

Consider `CC(=O)OC1CC1(Br)Br` (stereo not given), for which the growth inhibition is 6.5% (inactive).

Consider `CCCCCCCCCC(=O)OCCCC(CCCOC(=O)CCCCCCCCC)OC(=O)CCCCCCCCC`, for which the growth inhibition is -16.4% (inactive).

Regarding `CC(C)C(N)C(=O)NC(C(=O)O)C(C)C` (stereo not given), the growth inhibition was -0.6% (inactive).

Take `CN(C)C(=S)SCCC(=O)O`: the growth inhibition was -2.65% (inactive).

Consider `C(=Nc1ccc2c(c1)Cc1ccccc1-2)c1ccc2c(c1)OCO2`, for which the growth inhibition was 3.05% (inactive).

`COC(=O)CC[N+]1=CCC(c2ccccc2)(c2ccccc2)O1`: the growth inhibition is -15.9% (inactive).

`CCCCOB(OCCCC)Oc1c(C(C)(C)C)cc(C)cc1C(C)(C)C`: the growth inhibition was -10.2% (inactive).

In the case of `Clc1cnc(/N=C/c2ccc(/C=N/c3ncc(Cl)cc3Cl)cc2)c(Cl)c1`, the growth inhibition is -5.8% (inactive).

In the case of `CCCCCCCCCCCCCC/C(C(=O)OC)=C(/O)C(=O)OCC`, the growth inhibition is -57.8% (inactive).

Regarding `COC(=O)c1cc(C)nc(Cl)c1C(=O)O`, the growth inhibition was -2.05% (inactive).

`Nc1cc2c3c(cccc3c1Br)C(=O)NC2=O`: the growth inhibition is 15.3% (inactive).

In the case of `CN(C(=O)C(Cc1ccccc1)NC(=O)OC(C)(C)C)C1(C(=O)NC(Cc2ccccc2)C(=O)OCc2ccccc2)CCCC1` (stereo not drawn) (Boc-Phe-[NMeAc5c]-Phe-OBn; configuration not given here), the growth inhibition was 8.6% (inactive).

For `CS(=O)CC(=N\N)/C(CS(C)=O)=N/N` (stereo not given), the growth inhibition is -1.15% (inactive).

With `Cc1cccc(NC(=O)CCCCCCCCC(=O)Nc2cccc(C)c2C)c1C`, the growth inhibition was -2.05% (inactive).

On to `CCCC(O)CO` (stereo not given), for which the growth inhibition is -0.5% (inactive).

As to `C=C(C)c1ccc2c(c1)C(=O)C[C@@H]1[C@](C)(C#N)CCC[C@]21C`, the growth inhibition is 46.9% (inactive).

With `CC(C)(C)c1ccc(-c2nc3ccc([N+](=O)[O-])cc3c(=O)o2)cc1`, the growth inhibition was 16.1% (inactive).

Regarding `CC12CCC(=O)C=C1CCC1C2CCC2(C)C(C(=O)Cn3c(=O)cc[nH]c3=O)CCC12` (stereo not given), the growth inhibition was -1.35% (inactive).

As to `Cc1nnc(N/N=C/c2ccccc2)n1/N=C\c1ccccc1`, the growth inhibition was 4.85% (inactive).

On to `CC12CCC(CC1)C2(C)C`, for which the growth inhibition was 4.75% (inactive).

`COC(=O)c1c(C(=O)OC)c2ccccn2c1-c1cc(OC)c(Br)c(=O)o1`: the growth inhibition was -4.15% (inactive).

On to `CCOC(=O)CC(C)C(C(=O)OCC)C(=O)OCC` (stereo not given), for which the growth inhibition was 23.6% (inactive).

For `Cc1ccc(N=Nc2ccc(C)cc2NC(=O)Nc2cc(C)ccc2C)cc1`, the growth inhibition was 26.1% (inactive).

For the compound `CCOc1ccc(-c2nnc(Nc3ccc(S(=O)(=O)N4CCCCC4)cc3)s2)cc1`, the growth inhibition is -2.15% (inactive).

On to `CN1CC[C@H]([C@@H](O)c2ccccc2)C1=O`, for which the growth inhibition is 0.35% (inactive).

Regarding `CN(C)Cc1cc(C(=O)c2ccccc2)c(O)cc1O`, the growth inhibition is -2.05% (inactive).

Regarding `Cc1cc(Cl)ccc1C(=O)O`, the growth inhibition is -12.8% (inactive).

On to `CCc1cc2c(c3c1CCCC3=O)CC1(Cc3ccc(C(=O)OC)cc3C1)C2` (stereo not given), for which the growth inhibition is -8.95% (inactive).

As to `CCN(CC)CCCNc1nc2ccccc2c2c1ncn2CC(C)C`, the growth inhibition is 13.2% (inactive).

In the case of `Cc1cn(CC(O)c2cc3ccccc3[nH]2)c(=O)[nH]c1=O` (stereo not given), the growth inhibition was 9.65% (inactive).

As to `NC(=O)c1c[n+]([O-])ccc1[N+](=O)[O-]`, the growth inhibition is -14.8% (inactive).

On to `c1ccc(Cc2nnc(Cc3ccccc3)nn2)cc1`, for which the growth inhibition is 21.4% (inactive).

As for `Cc1ccc(Sc2cccc3c2C(=O)c2c(Sc4ccc(C)cc4)cccc2C3(Br)c2ccccc2)cc1`, the growth inhibition was -0.15% (inactive).

With `CC(C)=CCNc1ncnc2c1ncn2CCC(=O)OC(C)(C)C`, the growth inhibition was 10.1% (inactive).

For the compound `COc1ccc(C2=C(C#N)C(=C(C#N)C#N)NC(N)=C2C#N)cc1`, the growth inhibition was -19.4% (inactive).
